Measurements from PubChem BioAssay (EPA / NIEHS).
Values joined by “and” are separate entries in the source; they are usually repeats but may differ in a detail not shown here. Identical values can stand only once. Results filed as inconclusive are left out. A structure can be active in one record and inactive in another. Active and inactive are the calls of the source. How the source made its calls, unless noted: active means hit-call score of the fitted dose curve at least 0.9, where 1 is the maximum; inconclusive means response in the unintended direction; inactive means score below 0.9.

Legend:
[1] = target: human Peroxisome Proliferator-activated Receptor delta (PPARd), PPARD (gene 5467) (UniProt Q03181); assay: ATG_PPARd_TRANS: Attagene TRANS-FACTORIAL HepG2 Assay for human Peroxisome Proliferator-activated Receptor delta (PPARd) (AID 2283002)
How it was run: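 Transient HepG2 transfection (multiple GAL4-UAS RTUs, chimeric receptor-Gal4); 24 h dosing; total RNA → oligo(dT) RT → PCR → 6-FAM primer extension → HpaI cut → CE. Positive direction vs DMSO.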

[2] = read-out: Intercellular Adhesion Molecule 1 (ICAM1), ICAM1 (gene 3383); assay: BSK_3C_ICAM1: BioMAP Diversity Plus: 3C Assay for Intercellular Adhesion Molecule 1 (ICAM1) Biomarker Activity (AID 2283003; active means hit-call score of the fitted dose curve at least 0.9, where 1 is the maximum; inactive means score below 0.9); conditions: primary human endothelial cells (HUVEC); actives raise or lower the signal
How it was run: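 Using DMSO as baseline, bidirectional curve fitting was applied to ICAM-1 ELISA signals from HUVEC in the 3C system, measured 24 h after compound addition.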

[3] = BSK_3C_Proliferation: Cell Proliferation Assessment in the BioMAP Diversity Plus: 3C Assay (AID 2283006; active means hit-call score of the fitted dose curve at least 0.9, where 1 is the maximum; inactive means score below 0.9;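 on AC50: potency may reflect either rise or fall in cell number versus DMSO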); conditions: primary human endothelial cells (HUVEC)
How it was run: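 Measured here: sulforhodamine B (0.1%) staining of TCA-fixed sub-confluent umbilical vein endothelial cultures 48 h post-dosing, absorbance 560 nm. DMSO served as negative control and baseline; both signal gain and loss were modelled.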

[4] = target: Peroxisome proliferator-activated receptor gamma (Homo sapiens) (UniProt P37231); assay: ATG_PPARg_TRANS: Attagene TRANS-FACTORIAL HepG2 Assay for human Peroxisome Proliferator-activated Receptor-gamma (PPARg) (AID 2283007)
How it was run: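 A TRANS-format multiplexed reporter assay measures activity of an exogenous chimeric NR-Gal4 protein in HepG2 cells. After 24 h of chemical exposure, reporter transcripts are amplified, fluorescently labelled and sized by capillary electrophoresis, with gain of signal scored against DMSO.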

[5] = target: Nuclear receptor subfamily 1 group I member 2 (Homo sapiens) (UniProt O75469); assay: ATG_PXR_TRANS: Attagene TRANS-FACTORIAL HepG2 Assay for human Pregnane X Receptor (PXR) (AID 2283008)
How it was run: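 Transactivation by exogenous PXR–GAL4 fusion measured as reporter transcript induction after 24 h compound treatment of transfected human HepG2 cells. Read-out via RT-PCR and capillary electrophoresis of labelled fragments, fitted upward relative to DMSO.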

[6] = target: human Retinoic Acid Receptor beta (RARb), RARB (gene 5915) (UniProt P10826); assay: ATG_RARb_TRANS: Attagene TRANS-FACTORIAL HepG2 Assay for human Retinoic Acid Receptor beta (AID 2283004)
How it was run: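 Fluorescent capillary-electrophoresis detection of GAL4-UAS reporter mRNA defines the endpoint, with induction over DMSO-treated wells scored as activity. Transiently transfected human hepatoma HepG2 cells expressing exogenous NR–Gal4 proteins are exposed to test chemicals for 24 h.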

[7] = target: Retinoic acid receptor alpha (Homo sapiens) (UniProt P10276); assay: ATG_RARa_TRANS: Attagene TRANS-FACTORIAL HepG2 Assay for human Retinoic Acid Receptor alpha (RARa) (AID 2283005)
How it was run: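 Reporter transcripts, measured by RT-PCR with fluorescent labeling and capillary electrophoresis after 24 h dosing, reflect activity of an exogenous human RARa–GAL4 fusion in transiently transfected HepG2. Fitted for increase relative to DMSO.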

[8] = target: human RAR-related Orphan Receptor beta (RORb), RORB (gene 6096) (UniProt Q92753); assay: ATG_RORb_TRANS: Attagene TRANS-FACTORIAL HepG2 Assay for human RAR-related Orphan Receptor beta (RORb) (AID 2283010)
How it was run: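 Multiplexed transcription-factor reporter assay: HepG2 cells transiently carrying NR-Gal4/GAL4-UAS constructs, 24 h treatment, mRNA quantified by RT-PCR plus capillary electrophoresis fluorescence; activity scored as induction over DMSO.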

[9] = target: human Peroxisome Proliferator-activated Receptor alpha (PPARa), PPARA (gene 5465) (UniProt Q07869); assay: ATG_PPARa_TRANS: Attagene TRANS-FACTORIAL HepG2 Assay for human Peroxisome Proliferator-activated Receptor alpha (PPARa) (AID 2283001);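 on AC50: potency for gain of reporter signal over DMSO so agonist or activator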
How it was run: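 Transfected HepG2 cells treated with test chemical for 24 h. RNA isolated, reverse-transcribed with oligo(dT), PCR-amplified, FAM-labelled and HpaI-digested. Fragments sized by capillary electrophoresis; gain-of-signal fit relative to DMSO.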

[10] = target: human Retinoic Acid Receptor gamma (RARg), RARG (gene 5916) (UniProt P13631); assay: ATG_RARg_TRANS: Attagene TRANS-FACTORIAL HepG2 Assay for human Retinoic Acid Receptor gamma (RARg) (AID 2283009)
How it was run: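 Gain-of-signal relative to DMSO is reported from fluorescent capillary electrophoresis of RT-PCR reporter products. These came from HepG2 cells expressing transfected RARg-GAL4 chimeras with UAS reporters, harvested 24 h after dosing.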

Measured: AC50

Chain of Nuclear receptor subfamily 1 group I member 2 (Homo sapiens) (O75469 whole entry, looked up, the tested form may be a part): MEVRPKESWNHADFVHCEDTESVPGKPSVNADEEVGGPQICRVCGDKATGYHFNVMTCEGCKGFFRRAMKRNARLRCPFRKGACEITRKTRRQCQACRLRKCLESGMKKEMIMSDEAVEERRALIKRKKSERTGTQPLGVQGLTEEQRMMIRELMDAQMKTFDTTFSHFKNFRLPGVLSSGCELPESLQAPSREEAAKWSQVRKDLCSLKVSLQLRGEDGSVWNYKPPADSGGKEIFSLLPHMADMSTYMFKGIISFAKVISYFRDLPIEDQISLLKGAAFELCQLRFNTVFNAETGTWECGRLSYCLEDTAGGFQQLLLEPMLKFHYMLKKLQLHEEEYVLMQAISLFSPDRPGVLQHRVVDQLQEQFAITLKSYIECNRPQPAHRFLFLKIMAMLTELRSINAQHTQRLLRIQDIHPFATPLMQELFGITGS
Chain of Peroxisome proliferator-activated receptor gamma (Homo sapiens) (P37231 whole entry, looked up, the tested form may be a part): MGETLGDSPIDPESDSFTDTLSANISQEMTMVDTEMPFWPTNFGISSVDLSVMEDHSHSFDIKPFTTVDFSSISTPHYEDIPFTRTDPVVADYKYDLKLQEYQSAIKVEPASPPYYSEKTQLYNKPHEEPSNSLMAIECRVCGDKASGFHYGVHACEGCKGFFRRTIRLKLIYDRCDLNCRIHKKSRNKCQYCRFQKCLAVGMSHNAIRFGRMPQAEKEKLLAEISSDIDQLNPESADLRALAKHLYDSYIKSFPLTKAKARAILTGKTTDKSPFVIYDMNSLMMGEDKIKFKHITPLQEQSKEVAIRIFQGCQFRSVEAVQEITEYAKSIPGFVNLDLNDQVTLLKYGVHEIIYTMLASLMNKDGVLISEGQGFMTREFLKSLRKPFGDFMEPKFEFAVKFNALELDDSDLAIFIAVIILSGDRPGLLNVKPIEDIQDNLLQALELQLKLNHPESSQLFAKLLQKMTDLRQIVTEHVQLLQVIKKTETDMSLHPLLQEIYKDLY
Chain of Retinoic acid receptor alpha (Homo sapiens) (P10276 whole entry, looked up, the tested form may be a part): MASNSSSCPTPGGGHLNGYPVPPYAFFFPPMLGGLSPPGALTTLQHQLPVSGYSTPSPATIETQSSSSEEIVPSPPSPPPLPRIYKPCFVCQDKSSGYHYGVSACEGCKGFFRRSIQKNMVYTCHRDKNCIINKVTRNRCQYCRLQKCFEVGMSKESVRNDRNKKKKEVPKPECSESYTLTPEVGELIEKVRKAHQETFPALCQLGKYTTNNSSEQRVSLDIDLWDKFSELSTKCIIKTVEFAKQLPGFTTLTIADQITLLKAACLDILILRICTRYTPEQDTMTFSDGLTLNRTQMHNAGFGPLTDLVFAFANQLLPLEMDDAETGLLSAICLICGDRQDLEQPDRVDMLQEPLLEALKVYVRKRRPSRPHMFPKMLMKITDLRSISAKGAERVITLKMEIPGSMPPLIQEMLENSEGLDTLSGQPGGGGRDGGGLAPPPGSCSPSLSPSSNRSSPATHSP
Chain of human Retinoic Acid Receptor gamma (RARg), RARG (gene 5916) (P13631 whole entry, looked up, the tested form may be a part): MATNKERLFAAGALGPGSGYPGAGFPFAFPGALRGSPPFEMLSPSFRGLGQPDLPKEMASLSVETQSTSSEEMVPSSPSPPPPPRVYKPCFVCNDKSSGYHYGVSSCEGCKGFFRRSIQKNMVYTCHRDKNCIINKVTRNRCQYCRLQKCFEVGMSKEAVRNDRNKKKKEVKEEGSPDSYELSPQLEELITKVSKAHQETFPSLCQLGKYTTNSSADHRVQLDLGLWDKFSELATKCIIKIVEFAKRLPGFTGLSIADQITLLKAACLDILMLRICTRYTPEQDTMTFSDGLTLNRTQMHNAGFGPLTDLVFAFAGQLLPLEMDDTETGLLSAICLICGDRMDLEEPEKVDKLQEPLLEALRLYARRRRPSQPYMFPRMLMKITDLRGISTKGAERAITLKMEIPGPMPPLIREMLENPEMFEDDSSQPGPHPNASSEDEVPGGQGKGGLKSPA
Chain of human Peroxisome Proliferator-activated Receptor alpha (PPARa), PPARA (gene 5465) (Q07869 whole entry, looked up, the tested form may be a part): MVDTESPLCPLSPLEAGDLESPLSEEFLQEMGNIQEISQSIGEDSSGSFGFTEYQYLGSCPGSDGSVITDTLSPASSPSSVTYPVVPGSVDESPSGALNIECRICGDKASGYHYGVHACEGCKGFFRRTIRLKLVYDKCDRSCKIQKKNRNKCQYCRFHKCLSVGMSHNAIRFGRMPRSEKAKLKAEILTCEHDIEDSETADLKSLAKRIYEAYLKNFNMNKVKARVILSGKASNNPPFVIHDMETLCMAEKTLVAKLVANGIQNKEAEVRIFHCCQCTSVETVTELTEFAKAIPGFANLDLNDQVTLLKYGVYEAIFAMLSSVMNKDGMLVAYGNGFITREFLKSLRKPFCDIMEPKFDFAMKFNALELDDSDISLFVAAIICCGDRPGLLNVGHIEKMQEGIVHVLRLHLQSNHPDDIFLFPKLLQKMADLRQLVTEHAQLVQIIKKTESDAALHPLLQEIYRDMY
Chain of human Peroxisome Proliferator-activated Receptor delta (PPARd), PPARD (gene 5467) (Q03181 whole entry, looked up, the tested form may be a part): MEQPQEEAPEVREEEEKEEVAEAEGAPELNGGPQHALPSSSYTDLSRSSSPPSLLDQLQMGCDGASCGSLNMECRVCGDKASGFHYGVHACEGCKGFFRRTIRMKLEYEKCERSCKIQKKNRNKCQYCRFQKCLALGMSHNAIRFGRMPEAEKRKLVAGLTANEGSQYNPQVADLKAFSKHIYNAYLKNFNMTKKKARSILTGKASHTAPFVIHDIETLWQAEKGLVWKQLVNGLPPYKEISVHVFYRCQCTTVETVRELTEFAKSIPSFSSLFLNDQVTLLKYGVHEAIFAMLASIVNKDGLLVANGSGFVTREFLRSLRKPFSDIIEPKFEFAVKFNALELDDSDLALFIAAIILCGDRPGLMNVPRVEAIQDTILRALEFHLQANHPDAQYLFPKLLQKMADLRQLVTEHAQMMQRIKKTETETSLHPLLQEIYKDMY
Chain of human RAR-related Orphan Receptor beta (RORb), RORB (gene 6096) (Q92753 whole entry, looked up, the tested form may be a part): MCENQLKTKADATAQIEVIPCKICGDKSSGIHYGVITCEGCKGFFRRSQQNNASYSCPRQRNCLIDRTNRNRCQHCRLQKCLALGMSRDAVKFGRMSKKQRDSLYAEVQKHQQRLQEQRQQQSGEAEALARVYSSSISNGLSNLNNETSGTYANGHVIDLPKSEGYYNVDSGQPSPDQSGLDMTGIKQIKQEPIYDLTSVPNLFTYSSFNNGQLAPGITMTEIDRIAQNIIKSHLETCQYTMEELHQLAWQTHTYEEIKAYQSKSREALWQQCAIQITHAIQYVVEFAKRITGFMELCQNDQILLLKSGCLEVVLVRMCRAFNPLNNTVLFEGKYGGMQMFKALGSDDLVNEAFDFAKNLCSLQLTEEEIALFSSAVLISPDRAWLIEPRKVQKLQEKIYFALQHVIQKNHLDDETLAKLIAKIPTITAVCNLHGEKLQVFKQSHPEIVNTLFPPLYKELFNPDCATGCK
Chain of human Retinoic Acid Receptor beta (RARb), RARB (gene 5915) (P10826 whole entry, looked up, the tested form may be a part): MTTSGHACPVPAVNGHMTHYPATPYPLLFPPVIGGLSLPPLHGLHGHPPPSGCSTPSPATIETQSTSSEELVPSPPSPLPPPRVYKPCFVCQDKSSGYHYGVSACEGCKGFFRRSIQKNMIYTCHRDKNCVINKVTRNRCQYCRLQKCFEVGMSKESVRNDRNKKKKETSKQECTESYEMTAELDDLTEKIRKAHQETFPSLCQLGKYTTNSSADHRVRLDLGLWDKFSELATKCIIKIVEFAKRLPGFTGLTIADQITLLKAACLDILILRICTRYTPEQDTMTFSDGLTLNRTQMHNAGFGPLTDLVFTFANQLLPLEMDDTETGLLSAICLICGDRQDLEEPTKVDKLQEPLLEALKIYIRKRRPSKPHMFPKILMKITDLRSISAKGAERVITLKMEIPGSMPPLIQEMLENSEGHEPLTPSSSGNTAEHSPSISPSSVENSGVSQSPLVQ

CC(C)(C)c1cc(C(C)(C)C)c(O)c(C(C)(C)C)c1
inactive: [1] | [2] | [3] | [4] | [5]

CCc1nn(C2CCCCC2)c2cc(C3(C#N)CCC(C(=O)O)CC3)ccc12 (configuration not stated)
inactive: [1] | [2] | [6] | [7] | [5]
active: [3] 6.36 µM | [4] 1.44 µM

N#C[C@@H]1CC(F)(F)CN1C(=O)CNC1CC2CCC(C1)N2c1ncccn1 (some centres not stated)
inactive: [2] | [6] | [3] | [5] | [8]

CC#C[C@]1(O)CC[C@H]2[C@@H]3CCC4=CC(=O)CCC4=C3[C@@H](c3ccc(N(C)C)cc3)C[C@@]21C
active: [3] 28.6 µM | [4] 193 nM [middle of 4 runs] | [5] 777 nM and 356 nM and 928 nM
inactive: [1] | [2] | [5]

c1ccc2cc3c(ccc4ccccc43)cc2c1
active: [3] 0.148 µM | [4] 16.9 µM and 6.24 µM and 6.09 µM
not listed: [1] | [6]
inactive: all other assays above

CC(C)(C)CC(C)(C)c1ccc(O)c(-n2nc3ccccc3n2)c1
active: [5] 3.65 µM
not listed: [6] | [7] | [9]
inactive: all other assays above

CCCCCCCC(=O)O
inactive: [9] | [2] | [3] | [4] | [5] | [8]

CC(O)CO (configuration not stated)
not listed: [1] | [5] | [8]
inactive: all other assays above

C=C(C)C(=O)OCCC(F)(F)C(F)(F)C(F)(F)C(F)(F)C(F)(F)C(F)(F)F
inactive: [9] | [2] | [3] | [4] | [5]
active: [3] 12.8 µM

CN1CCN(c2ccccc2/C=C2\SCCN(c3ccc(Cl)c(Cl)c3)C2=O)CC1
active: [3] 5.3 µM | [4] 0.865 µM | [5] 3.7 µM
inactive: [2] | [8]

C#C[C@]1(O)CC[C@H]2[C@@H]3CCC4=CC(=O)CC[C@@H]4[C@H]3CC[C@@]21C
active: [3] 4.1 µM | [5] 26.6 µM
inactive: [1] | [2] | [6] | [7] | [4] | [5] | [10]

COCC(C)OCC(C)O (configuration not stated)
inactive: [1] | [2] | [3] | [4] | [10]

Cc1cc(C)c(O)c(C)c1
not listed: [1] | [8]
inactive: all other assays above

CC(C)(C)c1cccc(C(C)(C)C)c1O
active: [3] 36.4 µM | [5] 60.2 µM
not listed: [9]
inactive: all other assays above

CCC(C)(C)C1CCC(O)CC1 (configuration not stated)
not listed: [7] | [9] | [10]
inactive: all other assays above

CC[C@H](C)[C@@H](C(=O)O)n1sc2ccccc2c1=O
active: [4] 100 µM
inactive: [2] | [6] | [7] | [3] | [5]

CCCCCCCCC(=O)O
inactive: [2] | [3] | [5] | [10]
active: [9] 11.4 µM and 41.6 µM

O=C(/C=C/c1ccc(O)cc1)CC(=O)/C=C/c1ccc(O)cc1
inactive: [9] | [6] | [5] | [10]
active: [4] 3.49 µM
